About 79,000 compounds went through this panel and 15% of them were active in at least one assay; those are over-represented in the sample as a whole. No stated cut-off is given here; in the data, active means growth inhibition above about 70%; inactive means the rest.
What was measured:
[1] = NCI Yeast Anticancer Drug Screen. Data for the rad50 strain (AID 155);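 further: 0% = growth of vehicle-only cultures of the same strain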; settings: S. cerevisiae rad50 strain growth inhibition; at 50.0 µM; active compounds read high
Method in brief: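 Yeast carrying a defined DNA repair defect were exposed to test compounds, and growth was compared with vehicle-treated controls to give percent inhibition.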

[2] = NCI Yeast Anticancer Drug Screen. Data for the mec2-1 strain (AID 157); settings: S. cerevisiae mec2-1 strain, at 50.0 µM, active compounds read high
Method in brief: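 Readout is yeast growth inhibition, normalised to vehicle-treated controls, in the mec2-1 strain exposed to compound.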

[3] = NCI Yeast Anticancer Drug Screen. Data for the sgs1 mgt1 strain (AID 161);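 further: 0% = growth of cultures given vehicle only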; settings: S. cerevisiae sgs1 mgt1 strain, at 50.0 µM, active compounds read high
Method in brief: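 Growth of a repair-deficient yeast mutant was monitored after compound treatment and expressed as inhibition relative to vehicle-treated cultures.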

[4] = NCI Yeast Anticancer Drug Screen. Data for the cln2 rad14 strain (AID 165);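 further: 0% = growth equal to vehicle treated cultures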; settings: S. cerevisiae cln2 rad14 strain, at 50.0 µM, active compounds read high
Method in brief: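 Relative to vehicle controls, growth inhibition of compound-treated cln2 rad14 yeast was recorded.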

[5] = NCI Yeast Anticancer Drug Screen. Data for the bub3 strain (AID 167); settings: S. cerevisiae bub3 mutant strain, at 50.0 µM, active compounds read high
Method in brief: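 Compounds were applied to a genetically altered yeast strain carrying a cell-cycle control defect. Growth inhibition was scored against vehicle-treated controls.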

[6] = NCI Yeast Anticancer Drug Screen. Data for the mlh1 rad18 strain (AID 175); settings: S. cerevisiae mlh1 rad18 strain growth inhibition; at 50.0 µM; active compounds read high
Method in brief: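 Test agents were incubated with a yeast strain of defined genotype (DNA damage repair defect). Inhibition of growth was derived by comparison with vehicle-exposed cultures.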

Measured: growth inhibition

CCOC(OCC)C(=O)c1ccccc1
inactive: [1] -0.5% | [2] -19.9% | [3] -4.1% | [4] 9.2% | [5] 6.25% | [6] 25.1%

O=[n+]1ccn([O-])c2ccccc21
inactive: [1] 11.3% | [2] 8.45% | [3] 9.05% | [4] -52.2% | [5] -8.1% | [6] 20.6%

COc1cc(N)c2ncccc2c1Cl
inactive: [1] 17.6% | [2] 3.55% | [3] 24.4% | [4] -0.05% | [5] -7.3% | [6] 30.4%

C=COC(=O)C(C)(C)C
inactive: [1] 8.3% | [2] -13.8% | [3] 14.9% | [4] 21.4% | [5] -0.45% | [6] 31.5%

NC(=S)N/N=C/c1ccc(OC(=O)COc2ccc(Cl)cc2)cn1
inactive: [1] 5.65% | [2] 7.85% | [3] 31.4% | [4] -1.25% | [5] 4.2% | [6] 9.5%

CC(=O)N(C)N=Nc1ccc(C)cc1
inactive: [1] 3.7% | [2] -23.6% | [3] -13.6% | [4] 4% | [5] 0.1% | [6] -4.05%

CC(=O)NC(O)C(Cl)Cl (stereo not drawn)
inactive: [1] -14.7% | [2] -6.05% | [3] -6.95% | [4] -23.3% | [5] -5.7% | [6] -14.2%

CCOC(=O)C(COS(C)(=O)=O)(COS(C)(=O)=O)C(=O)OCC
inactive: [1] -24.4% | [2] -22.9% | [3] -21.4% | [4] -2.05% | [5] -2.35% | [6] -6.1%

CCCC(=O)CC(=O)c1ccccc1
inactive: [1] 7.75% | [2] 10.4% | [3] -3.75% | [4] -13.6% | [5] 5.85% | [6] 4.4%

CC(=O)N(CCCCCCN(C(C)=O)C(C)=O)C(C)=O
inactive: [1] -14.8% | [2] -9.25% | [3] -0.5% | [4] -0.55% | [5] -9.85% | [6] -6.15%

Cc1ccc(C)c(CCO)c1
inactive: [1] -22.1% | [2] -38.5% | [3] -30.5% | [4] -2.9% | [5] -21.4% | [6] -7.3%

Cc1cc(=O)n(Nc2ccccc2)c(O)c1C#N
inactive: [1] 3.45% | [2] -19% | [3] 0.3% | [4] 2.65% | [5] 5.6% | [6] 3.15%

O=C(O)c1c[nH]c2ccccc2c1=O
inactive: [1] 4.95% | [2] -8.15% | [3] 5.7% | [4] -21.5% | [5] 1.65% | [6] 1.65%

Cc1ccc(C2CCCCC2)cc1Br
inactive: [1] 5.7% | [2] 4.25% | [3] 4.4% | [4] 3.15% | [5] 9.45% | [6] 28.3%

COC(=O)C1(CC(C)=O)NC(=S)NC(=O)C1C#N (stereo not drawn)
inactive: [1] -21.4% | [2] -26.9% | [3] -36.3% | [4] -38.2% | [5] -30.1% | [6] -15.3%

COc1cc(CC#N)c([N+](=O)[O-])cc1OC
inactive: [1] -3.15% | [2] -22.1% | [3] -12.8% | [4] -39% | [5] -14.2% | [6] 0.4%

CCOC(=O)C(CCC#N)(CCC#N)C(=O)OCC
inactive: [1] 39.5% | [2] 9.8% | [3] -2.2% | [4] -21.3% | [5] 12.6% | [6] 38.7%

S=C=Nc1ccc2ccccc2c1
inactive: [1] 15.3% | [2] -12.4% | [3] -5.9% | [4] 10.6% | [5] 2.35% | [6] 21.1%

Oc1cc(O)c2c(c1)O[C@H](c1ccc(O)c(O)c1)[C@@H](O)C2
inactive: [1] 0.9% | [2] -17.9% | [3] 2.75% | [4] 1.35% | [5] -6.45% | [6] -18.1%

Nc1cc2c(cc1Cl)C(=O)c1ccccc1C2=O
inactive: [1] 32.4% | [2] 16.6% | [3] 9.75% | [4] -63.6% | [5] 38.4% | [6] 1.35%

CC(c1ccccc1)N1C(=O)CSC1=S (stereo not drawn)
inactive: [1] 37.1% | [2] 30.5% | [3] 22.8% | [4] 35.8% | [5] 53.6% | [6] 52.1%

CCOc1ccc(C(=O)NCC(C)C)cc1
inactive: [1] -1.2% | [2] 2.4% | [3] 26.6% | [4] -14.1% | [5] 9% | [6] -13.7%

O=C(Nc1ccc([N+](=O)[O-])cc1)C(=O)Nc1ccc([N+](=O)[O-])cc1
inactive: [1] -8.7% | [2] -24.2% | [3] 11.6% | [4] -7.55% | [5] 3.1% | [6] 5.3%

Clc1ccc(C(SCc2ccccc2)SCc2ccccc2)cc1
inactive: [1] -41.4% | [2] -46.8% | [3] -15.6% | [4] -17.6% | [5] -10% | [6] -20.1%

Clc1ccc(/C=C/c2ccccn2)cc1
inactive: [1] 21.1% | [2] 2.05% | [3] 9.3% | [4] -16.2% | [5] 7.5% | [6] 28.4%

CCOC(=O)c1cc(Cl)c(O)c(Cl)c1
inactive: [1] 4.5% | [2] -14% | [3] 1.4% | [4] 11.7% | [5] 3.25% | [6] 13.9%

Cc1ccc(C(C)C)c(OCC(=O)O)c1
inactive: [1] 15.4% | [2] 12% | [3] 24.2% | [4] 8.65% | [5] -6.85% | [6] 25.6%

O=C1C=C[C@H](O)[C@@]2(CO)O[C@@H]12
inactive: [1] 5.85% | [2] 0.85% | [3] -14.5% | [4] -6.1% | [5] -13.7% | [6] 11.7%

CC1CCC(C(C)(C)[N+](C)(C)C)CC1 (stereo not drawn)
inactive: [1] 40.2% | [2] 17.6% | [3] 23.9% | [4] 10.6% | [5] 47.2% | [6] 36.4%

Nc1cccc2cccc(O)c12
inactive: [1] 40.1% | [2] 18.7% | [3] -17.5% | [4] -10.8% | [5] 41.4% | [6] 43.5%

CC1(C)OC(=O)CC1=O
inactive: [1] 4.6% | [2] -2.45% | [3] 0.55% | [4] 3.65% | [5] 1.8% | [6] -3.2%

O=C(NCCc1ccccc1)/C(=C\c1ccc(Cl)cc1Cl)NC(=O)c1ccccc1
inactive: [1] 1.65% | [2] -6.15% | [3] 1.85% | [4] -5.95% | [5] 4.35% | [6] 13.9%

CCOc1ccc(NC(=S)N2CCC(CCCC3CCN(C(=S)Nc4ccc(OCC)cc4)CC3)CC2)cc1
inactive: [1] -6.6% | [2] -31.9% | [3] -15.1% | [4] 14.9% | [5] -9.05% | [6] -11.4%

Clc1ccc(-c2noc(/C=C\c3ccccc3)n2)cc1
inactive: [1] 12.7% | [2] -20.1% | [3] 4.8% | [4] 12.1% | [5] 8.7% | [6] 7.45%

C/C(=N\O)c1ccccn1
inactive: [1] -7.6% | [2] -16.4% | [3] -17.9% | [4] 1.15% | [5] -8.85% | [6] 1.45%

COC(=O)Cc1cc(COC(C)=O)ccc1C
inactive: [1] 0.05% | [2] 0% | [3] -0.7% | [4] -57% | [5] -17.2% | [6] -7.8%

CCCCCC/C=C\CCCCCCCCCc1cc(O)cc(OC)c1O
inactive: [1] -8.55% | [2] 4.45% | [3] -5.65% | [4] -9.8% | [5] -33.2% | [6] 13.2%

O=S(=O)(c1ccc(NC(=S)NCc2cccnc2)cc1)N1CCCCC1
inactive: [1] 21.9% | [2] 11.9% | [3] 23.9% | [4] 1.8% | [5] 36.4% | [6] 22.2%

CCCCCC#CC(=O)O
inactive: [1] -3.05% | [2] -3.95% | [3] -8.05% | [4] 17.9% | [5] -7.3% | [6] 19.4%

C=CC(C)(C)n1cc(C2=C(O)C(=O)C(c3cn(C(C)(C)C=C)c4ccccc34)=C(O)C2=O)c2ccccc21
inactive: [1] -1.6% | [2] -26.6% | [3] -2.3% | [4] 4.7% | [5] -18.8% | [6] -13.4%

CC(=O)Nc1ccc(/C=C2\SC(=S)N(/C=C(\C(C)=O)C(N)=O)C2=O)cc1
inactive: [1] -52% | [2] -7.4% | [3] -37.6% | [4] -0.8% | [5] -5% | [6] -11.2%

C/C(=N\N=C(/C)c1cccc([N+](=O)[O-])c1)c1cccc([N+](=O)[O-])c1
inactive: [1] -5.75% | [2] -21% | [3] 17.5% | [4] -10.3% | [5] 16.4% | [6] -7.7%

CN(C)c1ccc(O)c2c1CC1CC3C(N(C)C)C(=O)C(C(N)=O)=C(O)C3(O)C(=O)C1=C2O (stereo not drawn)
inactive: [1] 60.8% | [2] 29.7% | [3] 68.2% | [4] 18.4% | [5] 3.6% | [6] 32.9%
